Data: PubChem BioAssay
Unmarked numbers belong to inactive results.

Assay: cell viability in Huh7 cells, primary screen, cytotoxicity control for HCV replication inhibitor project, CellTiter-Glo luminescence, basal, 48 h (AID 1143);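 also: Huh7 hepatoma cells carrying a hepatitis C replication reporter with no stimulus; test concentration not given here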
Conditions: Huh7 HCV replicon, higher = more signal, called active from +8 up or from −8 down

First: CCCC[C@@H](O)C1=C(C)Cn2c(=O)n(-c3ccccc3)c(=O)n2[C@H]1CO
Second: CC(C)c1ccc(NN2C(C(O)c3ccccc3)C=CC3C(=O)N(c4ccccc4)C(=O)C32)cc1 (stereo unspecified)
The z-score of the first is lower: -1.07 for the first, -0.0828 for the second.

Going from `CCOC(=O)C[C@H]1[C@H](OC(=O)c2cc3ccccc3oc2=O)[C@@H](NC(=O)Cc2ccc(OC)cc2)c2cc(OCCCO)ccc2N1C(=O)Cc1ccc(OC)cc1` to `CCOC(=O)C[C@H]1[C@H](OC(=O)Cc2ccc3c(c2)OCO3)[C@@H](NC(=O)CC(C)C)c2cc(OCCCO)ccc2N1C(=O)c1ccc2ccccc2n1`, the z-score falls from -1.5 to -3.23.

Compared with `COC(=O)C1=CC(CCCO)=CC(c2ccc(CN3CCCC3)cc2)N(C)C=C1C(=O)OC` (stereo unspecified), `COCCCNC(=O)[C@@]1(Cc2ccccc2I)c2ccccc2C(=O)N(C2CCCCC2)[C@H]1c1ccc(CO)cc1` is lower in z-score: 0.209 for the first, -4.51 for the second.

First: CCOC(=O)C[C@H]1[C@H](OC(=O)c2ccc(-c3ccccc3)cc2)[C@@H](NC(=O)c2ccc(-c3ccccc3)cc2)c2cc(OCCCO)ccc2N1C(=O)c1ccccc1
Second: CCOC(=O)C[C@H]1[C@H](OC(=O)c2ccccc2-c2ccccc2)[C@@H](NC(=O)CC(C)C)c2cc(OCCCO)ccc2N1C(=O)c1ccccc1
The z-score of the first is higher: -0.212 for the first, -0.715 for the second.

Compared with `COc1ccc(C(=O)Nc2cccc(CN3C(=O)[C@]4(O[C@H](CC(=O)N(CCO)Cc5ccccc5)[C@@H]([Si](C)(C)c5ccc(OC)cc5)[C@@H]4C)c4ccccc43)c2)cc1`, `COc1ccc(C(=O)Nc2ccc(CN3C(=O)[C@]4(O[C@H](CC(=O)N(CCO)Cc5ccccc5)[C@@H]([Si](C)(C)c5ccc(OC)cc5)[C@@H]4C)c4ccccc43)cc2)cc1` is higher in z-score: -4.13 for the first, -4.06 for the second.

Compared with `O=C(N1CCOCC1)[C@]1(CCS(=O)(=O)c2ccccc2)N=C(c2ccc(OCCCO)cc2)O[C@@H]1c1ccccc1`, `COCCCNC(=O)[C@]1(Cc2ccccc2N=[N+]=[N-])N=C(c2ccc(OCCCO)cc2)O[C@@H]1c1ccccc1` is lower in z-score: -2.3 for the first, -3.94 for the second.

Going from `COc1ccc([Si](C)(C)[C@H]2[C@H](CC(=O)N3CCC[C@H]3CO)O[C@@]3(C(=O)N(C)c4c(Br)cc(C)cc43)[C@@H]2C)cc1` to `COC(=O)C[C@H]1O[C@]2(C(=O)N(C)c3ccccc32)[C@@H](C)[C@@H]1[Si](C)(C)c1ccccc1`, the z-score falls from -1.11 to -4.59.

First: [N-]=[N+]=NCc1ccccc1[C@H]1OC(c2ccc(OCCCO)cc2)=N[C@@]1(Cc1ccccc1N=[N+]=[N-])C(N)=O
Second: C=CC[C@]1(C(=O)NCC(O)CO)N=C(c2ccc(OCCCO)cc2)O[C@H]1c1ccccc1CN=[N+]=[N-] (stereo partly specified)
The z-score of the first is lower: -1.38 for the first, -0.627 for the second.

Compared with `C[C@]1(C(=O)NC2CC2)c2ccccc2C(=O)N(Cc2cc(F)cc(C(F)(F)F)c2)[C@H]1c1ccc(CO)cc1`, `CCCNC(=O)[C@@]1(Sc2ccc(C)cc2)CC(=O)N(Cc2cc(C(F)(F)F)cc(C(F)(F)F)c2)[C@@H]1c1ccc(CO)cc1` is lower in z-score: -2.15 for the first, -4.41 for the second.

Compared with `CC(C)N1CC=CC23O[C@@H]4/C=C\CCCOC(=O)C4[C@H]2C(=O)N(C(C)CO)[C@@H]3C1=O` (stereo partly specified), `CCCCN1CC=CC23O[C@@H]4/C=C\CCCOC(=O)C4[C@H]2C(=O)N(CCCCCCO)[C@@H]3C1=O` (stereo partly specified) is lower in z-score: 0.282 for the first, 0.121 for the second.

First: CN(C)CCCCNC(=O)[C@H]1C[C@H]2C(=O)N[C@@H](CCCCN(C)C)C(=O)N2[C@H]1c1ccc(O)cc1
Second: C=CCNC(=O)[C@@H]1[C@H]2C(=O)O[C@H](c3ccccc3)[C@H](c3ccccc3)N2[C@H](c2ccc(OCCO)cc2)[C@@]12C(=O)N(C(=O)OCCOC)c1ccccc12
The z-score of the first is higher: -1.14 for the first, -1.32 for the second.

Going from `CC(CO)N1C(=O)[C@@H]2[C@H]3C(=O)OCC=C[C@H]3OC23C=CCN(c2ccc4ccccc4c2)C(=O)[C@@H]13` (stereo partly specified) to `CO[C@H]1O[C@H](CO)[C@@H](OC(=O)CCc2ccccc2)[C@@H]2OC(=O)[C@@H](Cc3ccc4ccccc4c3)C/C=C/C[C@H](Cc3ccc4ccccc4c3)C(=O)O[C@@H]12`, the z-score falls from 0.417 to -2.59.

First: CC(C)N1C(=O)[C@@]2(Cc3ccccc31)c1ccccc1C(=O)N(Cc1ccccc1)[C@H]2c1ccc(CO)cc1
Second: O=C1c2ccccc2[C@@]2(Cc3ccccc3N(CC(F)(F)F)C2=O)[C@H](c2ccc(CO)cc2)N1Cc1ccccc1
The z-score of the first is higher: 0.629 for the first, -4.1 for the second.

Compared with `CCOC(=O)C1=CC[C@@H](c2ccccc2)N(S(=O)(=O)c2ccc(C)cc2)[C@@H]1C#N`, `COC(=O)Cn1c(C(=O)N(C)C)cc2c1C[C@H]1CN(C(=O)c3ccccc3)[C@@](Cc3ccccc3)(C(=O)OC)[C@@H]21` is higher in z-score: -2.54 for the first, -0.273 for the second.

Going from `COc1ccc([Si](C)(C)[C@@H]2[C@@H](CC(=O)N(CCO)Cc3ccccc3)O[C@]3(C(=O)N(Cc4cccc(I)c4)c4ccccc43)[C@H]2C)cc1` to `O=C1O[C@H](c2ccccc2)[C@H](c2ccccc2)N2[C@H]1[C@@H](C(=O)O)[C@]1(C(=O)Nc3ccccc31)[C@H]2c1ccc(OCCO)cc1`, the z-score rises from -4.61 to 0.234.

Compared with `COCCOC(=O)N1C(=O)[C@@]2(c3cc(C#CC4(O)CCCCCC4)ccc31)[C@H](C(N)=O)[C@H]1C(=O)O[C@H](c3ccccc3)[C@H](c3ccccc3)N1[C@@H]2c1ccc(OCCO)cc1`, `O=C1O[C@H](c2ccccc2)[C@H](c2ccccc2)N2[C@H]1[C@@H](C(=O)N1CCN(c3ncccn3)CC1)[C@]1(C(=O)Nc3ccc(C#CC4(O)CCCCCC4)cc31)[C@H]2c1ccc(O)cc1` is higher in z-score: -4.36 for the first, -2.43 for the second.

Compared with `C=C(CCCC)/C(=C/C[C@@H](OC(C)=O)c1cccc(OCCO)c1)c1cc(C(=O)OC)ccc1OC`, `CO[C@H]1O[C@H](CO)[C@@H](OC(=O)Nc2cccc(F)c2)[C@H](OC(=O)Nc2ccc3c(c2)OCO3)[C@@H]1OC(=O)Nc1ccc2c(c1)OCO2` is lower in z-score: -0.917 for the first, -3.26 for the second.

Compared with `Cc1cccc([C@H]2C[C@H]3C(Br)=C[C@@]2(CO)C(=O)[C@]32CO2)c1`, `COC(=O)[C@@]1(Cc2ccc(F)cc2)[C@H]2c3cc(C(=O)N(C)C)n(Cc4cccc5ccccc45)c3C[C@H]2CN1C(=O)c1ccccc1` is lower in z-score: -0.376 for the first, -0.741 for the second.
